Calls of active or inactive are those of the source.

Results on eight compounds are retold here after PubChem BioAssay.

Test [1] can be described thus: E. coli DRC41 culture turbidity changes, primary screen, E. coli filamentation inducer project, strain DRC41, OD650, 48 h (AID 1152).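 Note: E. coli MC1000 strain DRC41 lacking acrAB efflux pump and sulA.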 The following applies: E. coli DRC41 (acrAB sulA), higher = more signal, called active from +8 up or from −8 down.
Test [2] in a line: small-molecule binders of probe aLefty1, primary screen, biochemical, small-molecule microarray, 635/667 nm fluorescence (AID 1153).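 Note: score merges spot fluorescence with signal-to-noise ratio from the scanned slide images.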 The following applies: higher = more signal.
Test [3] in a line: PSAC antagonists in infected red cells, primary screen, cell-based, P. falciparum Indochina, OD700, 1 h (AID 1154). Conditions: P. falciparum Indochina infected RBC osmotic lysis, higher = more signal, called active from +8 up or from −8 down.
Test [4] can be described thus: PSAC antagonists in infected red cells, primary screen, cell-based, P. falciparum Indochina, OD700, 2 h (AID 1155).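 Note: lysis reports solute entry through the parasite surface anion channel PSAC; channel blockers reduce lysis of infected cells.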 The following applies: P. falciparum Indochina infected erythrocytes, osmotic lysis OD700; higher = more signal, called active from +8 up or from −8 down.
A short description of test [5]: osmotic lysis modulators in infected erythrocytes, primary screen, PSAC antagonist project, cell-based, P. falciparum Indochina, OD700, 3 h (AID 1156). Conditions: higher = more signal, called active from +8 up or from −8 down.
A short description of test [6]: PSAC antagonists in infected red cells, primary screen, cell-based, P. falciparum Indochina, OD700, 18 h (AID 1157). The following applies: P. falciparum Indochina infected erythrocytes, osmotic lysis OD700, 18 h; higher = more signal, called active from +8 up or from −8 down.
Test [7] can be described thus: modulators of S6 phosphorylation in cells, primary screen, cell-based, A549, cytoblot, luminescence, serum-stimulated (AID 1158).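 Note: serum-stimulated A549 lung adenocarcinoma cells; signal is phosphorylated S6 detected by cytoblot immunostaining with HRP secondary.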 Conditions: A549 phospho-S6 cytoblot, 5 h, higher = more signal.
In test [8] the target is NADPH oxidase 2 (Homo sapiens) (UniProt P04839). Put plainly: NOX2-dependent H2O2 signal modulators, primary screen, NOX inhibitor project, cell-based, HEK293-NOX2, PMA-stimulated, Amplex Red fluorescence (AID 1159). Note: test concentration not given here. Conditions: 45 min, higher = more signal, called active from +8 up or from −8 down.
NADPH oxidase 2 (Homo sapiens), sequence (P04839 whole entry, looked up): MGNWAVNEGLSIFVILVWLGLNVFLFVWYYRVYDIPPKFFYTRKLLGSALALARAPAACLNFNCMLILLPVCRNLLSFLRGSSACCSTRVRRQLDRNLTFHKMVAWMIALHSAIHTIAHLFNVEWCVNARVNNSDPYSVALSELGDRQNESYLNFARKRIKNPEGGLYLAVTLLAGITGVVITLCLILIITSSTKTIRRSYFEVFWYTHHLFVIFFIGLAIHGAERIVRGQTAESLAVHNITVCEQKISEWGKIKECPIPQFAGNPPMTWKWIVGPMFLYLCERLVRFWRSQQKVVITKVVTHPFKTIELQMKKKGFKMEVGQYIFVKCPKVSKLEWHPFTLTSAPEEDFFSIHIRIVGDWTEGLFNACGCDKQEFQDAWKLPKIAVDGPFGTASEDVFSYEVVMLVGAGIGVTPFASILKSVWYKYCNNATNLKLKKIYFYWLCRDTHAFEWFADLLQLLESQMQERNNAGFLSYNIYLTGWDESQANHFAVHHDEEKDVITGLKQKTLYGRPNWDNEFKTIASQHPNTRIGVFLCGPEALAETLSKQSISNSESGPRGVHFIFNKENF
Test [9] addresses NADPH oxidase 4 (Homo sapiens) (UniProt Q9NPH5). Put plainly: NOX4-dependent H2O2 signal modulators, primary screen, NOX inhibitor project, cell-based, HEK293-NOX4, tetracycline-induced, Amplex Red fluorescence (AID 1160). The following applies: 45 min, higher = more signal, called active from +8 up or from −8 down.
Test [10] deals with NADPH oxidase 5 (Homo sapiens) (UniProt Q96PH1). Put plainly: NOX5-dependent H2O2 signal modulators, primary screen, NOX inhibitor project, cell-based, HEK293-NOX5, Amplex Red fluorescence (AID 1161). The following applies: HEK293-NOX5, ionomycin, 45 min, higher = more signal.
NADPH oxidase 5 (Homo sapiens), sequence (Q96PH1 whole entry, looked up): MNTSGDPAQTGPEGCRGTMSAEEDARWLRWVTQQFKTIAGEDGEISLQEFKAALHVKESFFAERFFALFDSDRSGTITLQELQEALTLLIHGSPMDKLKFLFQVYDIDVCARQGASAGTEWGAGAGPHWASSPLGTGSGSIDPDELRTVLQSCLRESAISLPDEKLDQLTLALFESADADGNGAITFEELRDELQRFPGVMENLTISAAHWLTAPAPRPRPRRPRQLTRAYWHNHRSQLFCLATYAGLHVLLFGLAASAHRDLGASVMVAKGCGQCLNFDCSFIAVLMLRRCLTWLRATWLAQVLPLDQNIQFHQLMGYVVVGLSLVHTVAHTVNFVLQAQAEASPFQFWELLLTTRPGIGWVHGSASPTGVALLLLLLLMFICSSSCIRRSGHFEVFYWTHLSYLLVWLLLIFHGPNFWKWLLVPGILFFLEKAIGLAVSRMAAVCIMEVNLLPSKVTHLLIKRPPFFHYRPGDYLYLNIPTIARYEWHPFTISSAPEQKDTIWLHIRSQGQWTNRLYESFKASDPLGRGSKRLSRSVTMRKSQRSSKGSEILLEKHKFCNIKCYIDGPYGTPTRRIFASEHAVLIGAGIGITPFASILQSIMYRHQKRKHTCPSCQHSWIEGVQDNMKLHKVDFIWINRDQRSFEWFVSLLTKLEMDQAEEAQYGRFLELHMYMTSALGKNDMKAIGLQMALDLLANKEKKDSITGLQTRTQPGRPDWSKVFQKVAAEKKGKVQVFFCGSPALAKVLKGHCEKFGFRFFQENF
The nature of test [11]: A549 cell viability effects, profiling panel, calcein-AM fluorescence, 48 h, basal (AID 1162). Note: test concentration not given here. Conditions: higher = more signal.
Test [12] is described as follows: adipocyte viability effects, profiling panel, cell-based, 3T3-L1 adipocytes, calcein-AM fluorescence, 48 h, basal (AID 1163). Note: test concentration not given here. Conditions: 3T3-L1 adipocytes viability, higher = more signal.
A short description of test [13]: HepG2 cell viability effects, profiling panel, calcein-AM fluorescence, 48 h, basal (AID 1164). Note: test concentration not given here. Conditions: higher = more signal.
Test [14] can be described thus: MM1S cell viability effects, profiling panel, calcein-AM fluorescence, 48 h, basal (AID 1165).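 Note: viability of MM1S multiple myeloma cells under basal unstimulated conditions; test concentration not given here.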 The following applies: higher = more signal.
A short description of test [15]: basal RPMI8226 viability, no added stimulus, profiling panel, cell-based, calcein-AM fluorescence, 48 h, PK04 Diversity Set (AID 1166).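 Note: cells grown under basal conditions without added stimulus; test concentration not given here.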 The following applies: RPMI8226 myeloma viability, higher = more signal.
Test [16] is described as follows: basal HepG2 mitochondrial membrane potential changes, profiling panel, cell-based, JC-1 fluorescence, 24 h, 100 nL compound (AID 1167). Note: test concentration not given here. Conditions: higher = more signal.
The nature of test [17]: basal 3T3-L1 adipocyte mitochondrial potential changes, profiling panel, cell-based, JC-1 fluorescence, 3T3-L1 adipocytes, 24 h, 100 nL compound (AID 1168). Note: test concentration not given here. Conditions: JC-1 mitochondrial fluorescence, higher = more signal, called active from +8 up or from −8 down.
Test [18] is described as follows: basal RPMI8226 mitochondrial membrane potential changes, profiling panel, cell-based, JC-1 fluorescence, 24 h, 100 nL compound (AID 1169). Note: test concentration not given here. Conditions: RPMI8226 myeloma, JC-1 mitochondrial potential fluorescence, higher = more signal.
The nature of test [19]: basal MM1S mitochondrial membrane potential changes, profiling panel, cell-based, JC-1 fluorescence, 24 h, 100 nL compound (AID 1170). Note: test concentration not given here. The following applies: higher = more signal.
Test [20] in a line: A549 lung cancer cell viability effects, profiling panel, resazurin fluorescence, 24 h, PK04 Diversity Set (AID 1171). Note: test concentration not given here. The following applies: higher = more signal, called active from +8 up or from −8 down. In general terms: Resazurin is reduced to fluorescent resorufin, in cell work by metabolically active cells.

NADPH oxidase 4 (Homo sapiens), sequence (Q9NPH5 whole entry, looked up): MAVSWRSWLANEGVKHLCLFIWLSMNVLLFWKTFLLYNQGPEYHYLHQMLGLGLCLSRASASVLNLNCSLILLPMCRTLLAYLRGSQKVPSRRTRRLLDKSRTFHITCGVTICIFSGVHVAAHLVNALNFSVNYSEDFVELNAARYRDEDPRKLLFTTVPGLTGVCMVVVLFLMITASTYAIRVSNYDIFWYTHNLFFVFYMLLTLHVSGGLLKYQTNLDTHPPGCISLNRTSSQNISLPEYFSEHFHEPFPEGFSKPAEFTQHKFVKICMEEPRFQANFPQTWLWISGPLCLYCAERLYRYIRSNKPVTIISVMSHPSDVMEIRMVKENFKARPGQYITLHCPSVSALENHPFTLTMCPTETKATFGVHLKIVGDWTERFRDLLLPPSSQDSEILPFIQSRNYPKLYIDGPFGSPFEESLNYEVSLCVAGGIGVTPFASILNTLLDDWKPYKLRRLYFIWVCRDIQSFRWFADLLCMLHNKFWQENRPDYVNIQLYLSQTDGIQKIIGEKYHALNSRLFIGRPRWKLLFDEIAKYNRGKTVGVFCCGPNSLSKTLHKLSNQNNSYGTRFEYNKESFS

With `COc1ccc(NN2C(C(O)c3ccc([N+](=O)[O-])cc3)C=CC3C(=O)N(C4CCCCC4)C(=O)C32)cc1` (stereo not given), the z-score is -0.256 (inactive) in [1]; 7.78 (inactive) in [3]; 1.11 (inactive) in test [4]; -0.187 (inactive) in [5]; 0.708 (inactive) in test [6]; -0.126 in test [7]. Moreover, the z-score is -1.03 (inactive) in test [8]; -2.3 (inactive) in [9]; -0.48 in test [10]; 0.0649 in test [11]; -1.33 in test [12]; 0.52 in test [13]. For the same compound, the z-score in [14] is 0.538; in [15] it was -0.465; in [16], -0.0181; in test [17], 0.369 (inactive); in test [18] it was 0.919; in test [19], -1.71. In [20], the z-score was 1.01 (inactive). This compound registered a composite z-score in [2] of 0.3.
As to `O=C1NC(=O)C2C1C=CC(C(O)c1cccc3ccccc13)N2Nc1ccccn1` (stereo not given), the z-score is -0.0275 (inactive) in [1]; 1.06 (inactive) in test [3]; 0.344 (inactive) in test [4]; 0.274 (inactive) in test [5]; 0.899 (inactive) in [6]; -0.562 in [7]. The z-score was -1.2 (inactive) in test [8]; -2.83 (inactive) in test [9]; -2.36 in test [10]; 0.428 in test [11]; -0.608 in test [12]; -0.32 in [13]. Besides, the z-score in test [14] is 0.002; in test [15], -0.0565; in test [16], 0.15; in test [17] it was -0.0987 (inactive); in test [18] it was -0.216; in test [19], -0.184. Further, the z-score in [20] is -0.721 (inactive). In test [2], this compound returned a composite z-score of 0.137.
Consider `COCCOC(=O)N1C(=O)[C@@]2(c3cc(C#CC4(O)CCCCCC4)ccc31)[C@H](c1ccc(O)cc1)N1[C@H](c3ccccc3)[C@H](c3ccccc3)OC(=O)[C@H]1[C@@H]2C(=O)Nc1nc2ccccc2s1`, for which the z-score in test [1] was -0.565 (inactive); in test [3], 0.69 (inactive); in test [4], 1.05 (inactive); in [5], 0.207 (inactive); in test [6], 1.39 (inactive); in [7], -0.502. The z-score in test [8] was 1.75 (inactive); in test [9], 0.507 (inactive); in [10] it was 1.07; in test [11], 0.3; in [12] it was 0.974; in test [13], 0.702. The z-score in [14] was -1.55; in test [15] it was -1.47; in test [16], -2.78; in [17], -1.11 (inactive); in test [18], -0.876; in [19], 0.18. Moreover, in [20], the z-score is -0.006 (inactive). This compound also gave a composite z-score in test [2] of 1.76.
In the case of `CC(C)OC(=O)C=C1C[C@@H](c2ccccc2C(F)(F)F)O[C@@H](c2ccccc2C(F)(F)F)O1`, the z-score in test [1] is -0.66 (inactive); in test [3] it was 1.66 (inactive); in test [4], 1.55 (inactive); in [5], 0.632 (inactive); in test [6] it was 0.659 (inactive); in [7] it was -0.491. Further, the z-score in test [8] is 0.441 (inactive); in test [9], -0.64 (inactive); in test [10], -0.774; in [11] it was -0.677; in [12], -0.984; in test [13] it was 0.761. For the same compound, the z-score is 0.737 in [14]; 0.217 in [15]; 0.752 in test [16]; 0.341 (inactive) in [17]; 0.589 in test [18]; -0.541 in [19]. The z-score in test [20] is 1.08 (inactive). The compound further returned a composite z-score in [2] of -0.0011.
As to `COC(=O)C(CC#Cc1ccc2c(c1)[C@]1(C(=O)N2)[C@H](C(=O)O)[C@H]2C(=O)O[C@H](c3ccccc3)[C@H](c3ccccc3)N2[C@@H]1c1ccc(O)cc1)C(=O)OC`, the z-score is -0.818 (inactive) in test [1]; 1.83 (inactive) in [3]; -0.038 (inactive) in test [4]; -0.15 (inactive) in [5]; -0.0548 (inactive) in test [6]; 0.148 in [7]. The z-score was 0.699 (inactive) in [8]; -0.0438 (inactive) in test [9]; 0.921 in test [10]; -0.389 in [11]; -0.405 in test [12]; 0.0982 in test [13]. For the same compound, the z-score was -0.0724 in [14]; -0.263 in test [15]; -2.08 in test [16]; -0.269 (inactive) in [17]; -0.28 in test [18]; -0.331 in [19]. In addition, in [20], the z-score is 0.831 (inactive). Moreover, the composite z-score in test [2] came out at 0.145.
On to `O=C(NCc1ccccc1)[C@@]1(CCS(=O)(=O)c2ccccc2)N=C(c2ccc(OCCCO)cc2)O[C@H]1c1ccccc1`, for which the z-score in [1] is 1.06 (inactive); in test [3] it was 26.4 (active); in test [4], 10.4 (active); in test [5], 0.559 (inactive); in test [6], 1.99 (inactive); in test [7] it was 0.0734. The z-score in test [8] was -0.321 (inactive); in test [9], 1.35 (inactive); in test [10] it was 1.33; in [11], 0.364; in test [12] it was -0.153; in test [13] it was -0.203. Moreover, the z-score in [14] is -0.335; in test [15], -0.672; in [16], 1.17; in test [17], 0.802 (inactive); in test [18], -0.935; in [19], -1.58. For the same compound, the z-score in [20] is -0.541 (inactive). Also, the composite z-score in [2] was found to be 0.351.
Consider `C=C(COC)/C(=C/C[C@@H](OC(C)=O)c1ccc(CO)o1)c1cnc2ccccc2c1`, for which the z-score in [1] is 0.876 (inactive); in [3], 4.44 (inactive); in test [4], 0.759 (inactive); in [5], 1.56 (inactive); in test [6], 0.307 (inactive); in test [7] it was 0.0933. The z-score is 0.299 (inactive) in test [8]; -2.98 (inactive) in [9]; -1.25 in [10]; -0.11 in test [11]; 0.523 in test [12]; -0.856 in test [13]. The z-score in test [14] is 0.0139; in [15] it was -0.672; in test [16], -0.733; in test [17], -0.306 (inactive); in test [18], -0.33; in test [19], 1.33. In addition, in [20], the z-score is -0.874 (inactive). Also, the composite z-score in [2] amounted to 0.233.
Regarding `COC(=O)[C@@]1(Cc2ccc(OC)cc2)[C@H]2c3cc(C(=O)N(C)C)n(CCN4CNCC4=O)c3C[C@H]2CN1C(=O)c1ccccc1`, the z-score is -1.1 (inactive) in [1]; 0.143 (inactive) in [3]; -0.954 (inactive) in test [4]; -0.163 (inactive) in [5]; -2.05 (inactive) in [6]; 0.963 in [7]. In addition, the z-score in test [8] was 0.821 (inactive); in [9] it was 2.29 (inactive); in [10], 0.453; in [11], -0.663; in test [12] it was -0.261; in [13], -0.254. For the same compound, the z-score was 0.316 in test [14]; 0.177 in test [15]; -0.812 in [16]; 0.489 (inactive) in [17]; -0.111 in test [18]; -1.28 in test [19]. The z-score in [20] was 0.367 (inactive). For the same compound, in test [2], the composite z-score was found to be 0.249.
